Compound activity deposited in PubChem by Broad Institute.
Compounds with a hit are over-represented: about 1.2% of the library has one in this group of screens.
NSD2 inh = NSD2 (human) methyltransferase inhibition | NSD2 peptide methylation, AlphaScreen, 120 min | inhibition, % at 12.5 µM | 0.54% of 310,000 active; in the data active means inhibition above about 50%
miR122 inh = miR-122 inhibition in Huh7 cells | 0.3% of 340,000 active | activation (reporter increase), % at 12.5 µM | Huh7 miR-122 Renilla luciferase sensor, 48 h; neutral wells = 0, positive control = 100 | AID 602342;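 active means mean replicate activation score at least 90 and every replicate individually at or above 90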;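 further: higher luciferase means less miR-122 activity so hits act as miR-122 inhibitors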
C2C12 statin = suppressors of simvastatin-induced myotoxicity in C2C12 myotubes | 0.78% of 330,000 active | ATP luminescence, 48 h; scaled: DMSO 0, geranylgeraniol control 100 | AID 602340 | rescue of ATP level, % at 7.49 µM;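 active means mean ATP rescue above about 67%, or every replicate alone reaching that limit, limit read from the data, passing the limit was not always enough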;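 further: myotubes were challenged with 10 µM simvastatin during compound exposure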
PglD DTNB = PglD (C. jejuni) enzyme inhibition. inhibition, % at 12.5 µM. purified PglD enzyme, DTNB colorimetric CoA detection. 0.098% of 360,000 active; in the data active means inhibition above about 16%, passing the limit was not always enough
PglD inh SP = blocks Campylobacter jejuni PglD acetyltransferase activity; shares compounds with PglD DTNB; Purified C. jejuni PglD, DTNB absorbance 412 nm; inhibition, % at 20 µM; 320 tested, under 10 active;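 active means mean inhibition across replicates of at least 20% with every single replicate also at 20% or more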;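 further: initial rate of CoA release by acetyl transfer from AcCoA to the UDP-4-amino sugar; 0% = median of neutral control wells and 100% = median of positive control wells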
AlphaScreen art = AlphaScreen assay artifact in NSD2 counter-screen. 9.4% of 1,500 active. AC35, µM (series often up to 10 µM), for the others: top-dose activity change, negative = signal loss. shares compounds with NSD2 inh. AlphaScreen artifact counterscreen, preloaded methylated H4 peptide; call rule not given here
* marks the source's active call; other numbers are inactive results; x = not tested or not shown; [ ] = dose if it differs, or a comment.

SMILES	NSD2 inh	miR122 inh	C2C12 statin	PglD DTNB	AlphaScreen art	others
CCOC(=O)C(Oc1ccc2c(-c3ccc(OC)cc3)cc(=O)oc2c1C)c1ccccc1 (configuration not stated)	53.2*	-13.0	x	11.2	-3.0%
Cc1noc(C)c1NC(=O)Nc1ccc2c(c1)C(=O)N([C@@H](C)CO)C[C@@H](C)[C@H](CN(C)C(=O)NC(C)C)OCCCC[C@H](C)O2	x	-1.2[16.7 µM]	x	1.5	x
O=C(NCCCN1CCN(c2cccc(Cl)c2)CC1)c1ccc(N2CCCC2=O)cc1	3.2	5.3	-0.9	35.5*	x	PglD inh SP=6.0
CCCNC(=O)Nc1ccc2c(c1)OC[C@@H](C)N(CC1CCCC1)C[C@@H](C)[C@@H](OC)CN(C)C2=O	x	x	-12.6	-1.2	x
O=S(=O)(c1ccc(F)cc1)N1CCCC(CO)C1 (configuration not stated)	0.4	-5.6	-2.0	32.7*	x	PglD inh SP=-1.8
CC1CC(C)CN(C(=O)c2ccc3c(c2NCCO)C(=O)c2ccccc2C3=O)C1 (configuration not stated)	81.4*	3.6	-28.5	-4.5	8.08µM*
CC(=O)N(C)C[C@@H]1Oc2cc(C#Cc3cccnc3)ccc2S(=O)(=O)N([C@@H](C)CO)C[C@@H]1C	x	1.0[16.7 µM]	0.9	-0.2	x
Cc1ccc(-c2cc(C(F)(F)F)n3nc(C(=O)N4CCN5CCCC5C4)cc3n2)cc1 (configuration not stated)	75.0*	7.2	-14.6	-1.8	0.0%
C=CCSc1nc(=O)n2ccc(C)cc2n1	-1.0	-24.7	-7.1	6.0	x
CNC[C@@H]1OCCCC[C@H](C)Oc2ccc(NC(=O)Nc3ccc(F)cc3)cc2C(=O)N([C@H](C)CO)C[C@H]1C	x	-3.9[16.7 µM]	-18.0	x	x
CCN(CC)C(=O)c1ccccc1NC(=O)c1ccccc1	-2.2	x	-6.0	28.5*	x	PglD inh SP=0.2
O=C(CCCOc1ccccc1)Nc1cccc(S(=O)(=O)N2CCOCC2)c1	4.2	6.1	-3.2	20.8*	x	PglD inh SP=-3.8
Cc1ccc(NC(=S)N2CCC(NC(=O)c3cccc(F)c3)CC2)cc1	88.7*	-0.7	2.2	-0.7	2.4%
FC(F)(F)c1cc(C(F)(F)F)c2ccc(N3CCN(c4ccc(Cl)cc4)CC3)nc2n1	-2.2	-3.8	-27.2	0.1	x
Oc1cc2c(cc1CN1CCN(c3cccc(C(F)(F)F)c3)CC1)CCC2	-0.5	-2.5	-36.4	55.1*	x	PglD inh SP=0.8
Cc1ccc(NC(=O)C2CCC2)cc1S(=O)(=O)N1CCCCCC1	-1.4	-5.4	9.2	-4.8	x
Cc1noc(C)c1NC(=O)Nc1ccc2c(c1)C(=O)N([C@H](C)CO)C[C@H](C)[C@@H](CN(C)Cc1ccccc1)O2	x	12.7[16.7 µM]	-26.9	-2.8	x
C[C@H]1CN([C@@H](C)CO)S(=O)(=O)c2ccc(C#CCN(C)C)cc2O[C@H]1CN(C)Cc1ccc2c(c1)OCO2	x	6.7[16.7 µM]	-4.2	-2.7	x
Fc1ccc(N2CCN(c3ccc4c(C(F)(F)F)cc(C(F)(F)F)nc4n3)CC2)cc1	121.0*	-2.8	-6.8	-1.1	-2.5%
O=C(NC1CCSc2ccccc21)c1cccc(Br)c1 (configuration not stated)	-3.6	5.5	8.3	2.3	x
O=C(CC(c1ccccc1)c1ccccc1)Nc1nn[nH]n1	-1.7	x	x	x	x
O=C1c2cccc(NCCCNCCO)c2C(=O)c2cccc(NCCCNCCO)c21	87.7*	-3.9	x	x	4.17µM*
C=CCn1c(SCC(=O)NCCCC)nc2scc(-c3ccco3)c2c1=O	-1.3	0.4	x	-0.1	x
CS(=O)(=O)Nc1ccccc1C(=O)NCCSc1ccc(Cl)cc1	-1.7	5.7	-11.4	-2.1	x
CCOC(=O)N1CCN(C(=O)c2c(-c3c(Cl)cccc3Cl)noc2C)CC1	6.0	-3.1	-3.3	-1.3	x
SMILES	NSD2 inh	miR122 inh	C2C12 statin	PglD DTNB	AlphaScreen art	others
Cc1cc2c(N)cccc2nn1	98.8*	1.1	-1.9	-0.6	-6.5%
COc1ccc(S(=O)(=O)Nc2ccc3c(c2)CC(=O)N([C@H](C)CO)C[C@H](C)[C@H](CN(C)C(=O)Nc2cccc4ccccc24)O3)cc1	x	3.1[16.7 µM]	13.5	2.3	x
CN(C1=C(N2CCOCC2)C(=O)c2ccccc2C1=O)c1ccccc1	76.0*	-3.2	x	0.1	2.92µM*
C[C@@H]1CN([C@@H](C)CO)C(=O)c2cc(NS(=O)(=O)c3ccccc3)ccc2O[C@@H]1CN(C)Cc1ccncc1	x	26.2[16.7 µM]	16.9	7.9	x
C[C@H](CO)N1C[C@H](C)[C@@H](CN(C)Cc2ccc(Oc3ccccc3)cc2)Oc2c(NC(=O)C3CCCCC3)cccc2C1=O	x	74.1[16.7 µM]	22.4	-6.1	x
Cc1noc(C)c1S(=O)(=O)Nc1ccc2c(c1)C(=O)N([C@H](C)CO)C[C@@H](C)[C@H](CN(C)CC1CCCCC1)OCCCC[C@@H](C)O2	x	-9.0[16.7 µM]	-31.6	2.8	x
COc1ccc(OC)c(/C=C2\SC(=S)N(NS(=O)(=O)c3ccc(C)cc3)C2=O)c1	51.6*	x	x	x	-11.1%
C[C@H]1CN([C@@H](C)CO)C(=O)c2cc(-c3ccc(F)cc3)cnc2O[C@@H]1CN(C)C(=O)NC1CCCC1	x	12.5[16.7 µM]	47.3	-0.2	x
